# From PubChem BioAssay
# Values joined by “and” are separate entries in the source; they are usually repeats but may differ in a detail not shown here. Identical values can stand only once. Records with an inconclusive call do not appear. Active and inactive are the calls of the source.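 How the source made its calls, unless noted: active means normalized viability below 100% at a tested concentration; inactive means the rest.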
# What was measured:
# [1] = viability loss in pontine glioma line – cell-based, SU-DIPG-XXV, MIPE5.0, CellTiter-Glo, qHTS, dose response (AID 1347065; cut-off not given, nearly all actives have AC50 up to about 26 µM;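 further: cells exposed to compound for 48 hours before ATP readout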); details: CellTiter-Glo ATP luminescence
# [2] = JHH-DIPG-1 glioma cell viability, MIPE5.0 library, CellTiter-Glo luminescence, qHTS (AID 1347067; cut-off not given, nearly all actives have AC50 up to about 26 µM;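 further: cells exposed to compound for 48 hours before readout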); details: JHH-DIPG-1 glioma viability, CellTiter-Glo ATP luminescence
# [3] = SU-DIPG-XXV glioma cell viability, MIPE5.0 library, qHTS (AID 1347068; cut-off not given, nearly all actives have IC50 up to about 30 µM)
# [4] = inhibitors of Cryptococcus chitosan production, flow cytometry, Cibacron Brilliant Red staining (AID 1347148; call rule not given here;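 further: compound exposure lasted three days at 37 degrees C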); details: Cryptococcus neoformans chitosan, stronger effect = lower value; at 10 µM unless noted
# [5] = phospholipid biosynthesis inhibitors in animal cells, primary screen, cell-based, LOPAC library, screen 4 (AID 1347384; call rule not given here); details: phospholipid biosynthesis inhibition screen, at 10 µM
# [6] = survival rescue of mitochondrial mutant cells in low glucose, primary screen, MELAS cybrids, Rieske KO mouse fibroblasts, CellTiter-Glo (AID 1508586;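 active means mean z-score across replicates of 1.96 or higher in either the MELAS or the Rieske mutant cell line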;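 further: z relative to plate mean and SD of compound and empty wells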)
# [7] = ovarian cancer cell viability with rucaparib, profiling panel, oncology-focused library, rucaparib conditional (AID 1508598); details: patient-derived ovarian cancer cells, CellTiter-Glo viability, 144 h, stronger effect = lower value
# [8] = molecular target: Mitogen-activated protein kinase 7 (Homo sapiens) (UniProt Q13164); test: ERK5 transactivation activators in reporter cells, primary screen, cell-based, HTS (AID 1508626;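 active means luciferase signal above three times the same-plate solvent-only control wells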;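 further: luciferase driven by Gal4-ERK5 fusion binding five Gal4 sites before minimal TATA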); details: HeLa Gal4-ERK5 transactivation, 18 h, at 5 µM, stronger effect = higher value
# Chain of Mitogen-activated protein kinase 7 (Homo sapiens) (Q13164 whole entry, looked up, the tested form may be a part): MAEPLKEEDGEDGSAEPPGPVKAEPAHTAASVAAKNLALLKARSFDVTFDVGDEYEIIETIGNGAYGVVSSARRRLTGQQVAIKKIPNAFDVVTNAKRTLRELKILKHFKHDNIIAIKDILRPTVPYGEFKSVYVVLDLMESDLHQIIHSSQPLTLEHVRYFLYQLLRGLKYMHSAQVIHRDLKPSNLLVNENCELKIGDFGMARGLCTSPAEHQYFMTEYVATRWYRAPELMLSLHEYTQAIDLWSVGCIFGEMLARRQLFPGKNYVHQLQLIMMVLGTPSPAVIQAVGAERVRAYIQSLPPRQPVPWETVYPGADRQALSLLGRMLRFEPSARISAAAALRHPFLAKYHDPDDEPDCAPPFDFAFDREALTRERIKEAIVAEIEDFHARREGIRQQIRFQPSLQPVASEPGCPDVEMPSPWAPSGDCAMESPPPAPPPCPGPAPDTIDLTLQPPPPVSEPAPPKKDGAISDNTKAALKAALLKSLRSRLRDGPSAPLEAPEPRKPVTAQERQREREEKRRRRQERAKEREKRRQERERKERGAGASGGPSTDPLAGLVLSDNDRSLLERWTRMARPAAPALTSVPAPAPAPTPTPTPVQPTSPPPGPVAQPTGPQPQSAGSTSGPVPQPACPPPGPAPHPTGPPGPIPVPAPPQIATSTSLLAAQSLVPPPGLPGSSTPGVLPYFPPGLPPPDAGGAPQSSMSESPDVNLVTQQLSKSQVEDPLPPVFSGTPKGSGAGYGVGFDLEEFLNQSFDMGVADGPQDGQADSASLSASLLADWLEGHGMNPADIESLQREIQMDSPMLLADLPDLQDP
# [9] = viability rescue of complex I mutant cybrids, primary screen, cell-based, galactose medium, ATP luminescence (AID 1645843;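 active means z-score of at least 1.8 in each of two replicates, scored against plate mean and spread of sample wells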;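 further: positive z means more ATP and so rescue of galactose-driven cybrid death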); details: complex I mutant cybrid cells, 72 h, stronger effect = higher value
# [10] = LFS_MB_P medulloblastoma growth inhibition, cell-based, chromothripsis tumors, cisplatin or BGB combos (AID 1671449; in the data active means inhibition above about 80%;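 further: cells exposed for 96 hours; 0% = vehicle DMSO and 100% = killing by high DMSO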); details: LFS_MB_P medulloblastoma cells
# [11] = HDN33 neuroblastoma growth inhibition, cell-based, chromothripsis tumors, cisplatin or BGB combos (AID 1671450; in the data active means inhibition above about 80%;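 further: cells exposed to compound for four days; 0% = vehicle DMSO and 100% = cell killing by high DMSO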); details: HDN33 neuroblastoma cells, stronger effect = higher value
# [12] = ICB984 medulloblastoma cell growth inhibition, synergistic combos for chromothripsis tumors, cisplatin or BGB combos (AID 1671451; call rule not given here;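 further: cells exposed for 96 hours before readout; 0% = vehicle DMSO and 100% = killing by high DMSO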); details: ICB984 medulloblastoma cells, drug combinations, stronger effect = higher value
# [13] = LFS_MB_1R medulloblastoma cell growth inhibition, synergistic combos for chromothripsis tumors, cisplatin or BGB combos (AID 1671452; in the data active means inhibition above about 80%;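 further: cells exposed for 96 hours before readout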); details: LFS_MB_1R medulloblastoma cells, stronger effect = higher value
# [14] = HTB85 osteosarcoma cell growth inhibition, synergistic combos for chromothripsis tumors, BGB or cisplatin IC20 combos (AID 1671453; in the data active means inhibition above about 80%;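 further: cells exposed for 96 hours before readout; 0% = vehicle DMSO and 100% = high DMSO killing control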); details: HTB85 osteosarcoma cells, drug combinations, stronger effect = higher value
# [15] = CRL2098 osteosarcoma cell growth inhibition, synergistic combos for chromothripsis tumors, BGB or cisplatin IC20 combos (AID 1671454; in the data active means inhibition above about 80%;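 further: cells exposed for 96 h before readout; 0% = vehicle DMSO and 100% = killing by high DMSO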); details: CRL2098 osteosarcoma cells, drug combinations, stronger effect = higher value
# [16] = HD-MB03 medulloblastoma cell growth inhibition, synergistic combos for chromothripsis tumors, BGB or cisplatin IC20 combos (AID 1671455; in the data active means inhibition above about 83%;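 further: 0% = vehicle DMSO and 100% = high DMSO as cytotoxic control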); details: HD-MB03 medulloblastoma cells, stronger effect = higher value
# [17] = measured here: combination with BGB IC40, at 0.05 µM
smiles,measurement,setting,value
O=c1c(O)c(-c2ccc(O)c(O)c2)oc2cc(O)cc(O)c12,outcome,[1],inactive
same,outcome,[2],inactive
same,outcome,[3],inactive
same,fold fluorescence,[4],2.95 [at 165.4 µM] (active)
same,outcome,[5],inactive
same,z-score,"[6]; MELAS cybrid survival, CellTiter-Glo 48 h, stronger effect = higher value",-0.4 (inactive) and -0.42 (inactive)
same,z-score,"[6]; Rieske KO mouse fibroblast survival, CellTiter-Glo 72 h",-1.01 and 0.378
same,viability,"[7]; at 0.000305 µM, OCI-C5x cells, with rucaparib 10 µM, 100% = cells with rucaparib alone",118% (inactive)
same,viability,"[7]; at 0.000305 µM, OCI-C5x cells, without rucaparib",113% (inactive)
same,viability,"[7]; at 0.000305 µM, OCI-P5x cells, with rucaparib 20 µM, 100% = cells with rucaparib alone",92% (active)
same,viability,"[7]; at 0.000305 µM, OCI-P5x cells, without rucaparib",92.3% (active)
same,viability,"[7]; at 0.00122 µM, OCI-C5x cells, with rucaparib 10 µM, 100% = cells with rucaparib alone",122% (inactive)
same,viability,"[7]; at 0.00122 µM, OCI-C5x cells, without rucaparib",119% (inactive)
same,viability,"[7]; at 0.00122 µM, OCI-P5x cells, with rucaparib 20 µM, 100% = cells with rucaparib alone",97.3% (active)
same,viability,"[7]; at 0.00122 µM, OCI-P5x cells, without rucaparib",102% (inactive)
same,viability,"[7]; at 0.00488 µM, OCI-C5x cells, with rucaparib 10 µM, 100% = cells with rucaparib alone",117% (inactive)
same,viability,"[7]; at 0.00488 µM, OCI-C5x cells, without rucaparib",129% (inactive)
same,viability,"[7]; at 0.00488 µM, OCI-P5x cells, with rucaparib 20 µM, 100% = cells with rucaparib alone",104% (inactive)
same,viability,"[7]; at 0.00488 µM, OCI-P5x cells, without rucaparib",105% (inactive)
same,viability,"[7]; at 0.0195 µM, OCI-C5x cells, with rucaparib 10 µM, 100% = cells with rucaparib alone",127% (inactive)
same,viability,"[7]; at 0.0195 µM, OCI-C5x cells, without rucaparib",125% (inactive)
same,viability,"[7]; at 0.0195 µM, OCI-P5x cells, with rucaparib 20 µM, 100% = cells with rucaparib alone",105% (inactive)
same,viability,"[7]; at 0.0195 µM, OCI-P5x cells, without rucaparib",105% (inactive)
same,viability,"[7]; at 0.0781 µM, OCI-C5x cells, with rucaparib 10 µM, 100% = cells with rucaparib alone",114% (inactive)
same,viability,"[7]; at 0.0781 µM, OCI-C5x cells, without rucaparib",125% (inactive)
same,viability,"[7]; at 0.0781 µM, OCI-P5x cells, with rucaparib 20 µM, 100% = cells with rucaparib alone",105% (inactive)
same,viability,"[7]; at 0.0781 µM, OCI-P5x cells, without rucaparib",109% (inactive)
same,viability,"[7]; at 0.313 µM, OCI-C5x cells, with rucaparib 10 µM, 100% = cells with rucaparib alone",111% (inactive)
same,viability,"[7]; at 0.313 µM, OCI-C5x cells, without rucaparib",127% (inactive)
same,viability,"[7]; at 0.313 µM, OCI-P5x cells, with rucaparib 20 µM, 100% = cells with rucaparib alone",101% (inactive)
same,viability,"[7]; at 0.313 µM, OCI-P5x cells, without rucaparib",112% (inactive)
same,viability,"[7]; at 1.25 µM, OCI-C5x cells, with rucaparib 10 µM, 100% = cells with rucaparib alone",111% (inactive)
same,viability,"[7]; at 1.25 µM, OCI-C5x cells, without rucaparib",125% (inactive)
same,viability,"[7]; at 1.25 µM, OCI-P5x cells, with rucaparib 20 µM, 100% = cells with rucaparib alone",103% (inactive)
same,viability,"[7]; at 1.25 µM, OCI-P5x cells, without rucaparib",107% (inactive)
same,viability,"[7]; at 5 µM, OCI-C5x cells, with rucaparib 10 µM, 100% = cells with rucaparib alone",109% (inactive)
same,viability,"[7]; at 5 µM, OCI-C5x cells, without rucaparib",120% (inactive)
same,viability,"[7]; at 5 µM, OCI-P5x cells, with rucaparib 20 µM, 100% = cells with rucaparib alone",90.4% (active)
same,viability,"[7]; at 5 µM, OCI-P5x cells, without rucaparib",107% (inactive)
same,luciferase signal,[8],72 AU (inactive)
same,z-score,[9],-0.695 (inactive) and -0.855 (inactive)
same,inhibition,"[10]; at 0.5 µM, stronger effect = higher value",-5.93% (inactive)
same,inhibition,"[10]; measured here: combination with BGB IC20, at 0.005 µM",17%
same,inhibition,"[10]; measured here: combination with BGB IC40, at 0.005 µM",13.5%
same,inhibition,[10]; [17],25.1%
same,inhibition,"[10]; measured here: combination with cisplatin, at 0.5 µM, stronger effect = higher value",-24.2%
same,inhibition,"[10]; measured here: combination with cisplatin, at 5 µM, stronger effect = higher value",20.2%
same,inhibition,"[11]; BGB combo, at 5 µM",-9.66%
same,inhibition,[11]; at 0.5 µM,-7.52% (inactive)
same,inhibition,"[11]; cisplatin combo, at 5 µM",10.5%
same,inhibition,"[11]; measured here: with BGB IC20 combination, at 0.5 µM",-21.2%
same,inhibition,"[11]; measured here: with cisplatin IC20 combination, at 0.5 µM",12.4%
same,inhibition,"[11]; single agent, at 5 µM",-15.2%
same,inhibition,"[12]; BGB IC20 combo, at 0.005 µM",14%
same,inhibition,"[12]; BGB IC40 combo, at 0.005 µM",-3.66%
same,inhibition,"[12]; BGB IC40 combo, at 0.05 µM",-21.1%
same,inhibition,[12]; at 0.5 µM,2.09% (inactive)
same,inhibition,"[12]; cisplatin combo, at 0.05 µM",-21.1%
same,inhibition,"[12]; cisplatin combo, at 0.5 µM",-0.46%
same,inhibition,"[12]; cisplatin combo, at 5 µM",-2.17%
same,inhibition,"[12]; measured here: 5 uM single agent, at 5 µM",2.61%
same,inhibition,[13]; at 0.5 µM,-24.6% (inactive)
same,inhibition,[13]; [17],7.65%
same,inhibition,"[13]; measured here: combination with cisplatin, at 0.5 µM",-39%
same,inhibition,"[13]; measured here: combination with cisplatin, at 5 µM",-2.19%
same,inhibition,[14]; at 0.5 µM,-16.3% (inactive)
same,inhibition,"[14]; measured here: with BGB IC20, at 0.5 µM",-21.8%
same,inhibition,"[14]; measured here: with BGB IC20, at 5 µM",-1.29%
same,inhibition,"[14]; measured here: with cisplatin IC20, at 0.5 µM",-33.8%
same,inhibition,"[14]; measured here: with cisplatin IC20, at 5 µM",-25%
same,inhibition,"[14]; single agent, at 5 µM",-18.2%
same,inhibition,[15]; at 0.5 µM,-28.1% (inactive)
same,inhibition,"[15]; measured here: combination with BGB at IC20, at 0.5 µM",-37.5%
same,inhibition,"[15]; measured here: combination with cisplatin at IC20, at 0.5 µM",-36.5%
same,inhibition,[16]; at 0.5 µM,-8.42% (inactive)
same,inhibition,"[16]; measured here: combo with BGB at IC20, at 0.5 µM",-5.54%
same,inhibition,"[16]; measured here: combo with cisplatin at IC20, at 0.5 µM",-14%
